Compound activity from PubChem BioAssay.
In the library only some 1.6% were active in any assay of this set; here they are far more common.
KCNQ2 pot – potentiators of rat KCNQ2 potassium channel. CHO-K1 KCNQ2, FluxOR thallium flux fluorescence; stronger effect = higher value. Potassium voltage-gated channel subfamily KQT member 2 (Rattus norvegicus), O88943. B-score at 10 µM. actives 0.54% (n = 310,000);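 active means fluorescence ratio B-score at least 3 SD of library B-scores, with initial fluorescence B-score within 3 of them, cut at about 5.3 in these data; same plate scores as AID 2156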;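 further: B-score of peak minus minimum over baseline fluorescence ratio after K+ and Tl+ stimulus; positive B-score means potentiation of KCNQ2 with more thallium influx and brighter signal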
KCNQ2 block – rat KCNQ2 potassium channel inhibitors, primary screen, cell-based, CHO-K1, FluxOR thallium flux, B-score | 20 min; stronger effect = lower value | actives 1.1% (n = 310,000) | B-score at 10 µM | AID 2156, 2009;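 active means fluorescence ratio B-score at most minus 3 library SDs, with starting brightness B-score within 2 library SDs, cut at about -5.5 in these data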
Kir21 conf inh – mouse Kir2.1 channel blockers, retest, confirmation, cell-based, FluxOR thallium flux, duplicate; shares compounds with KCNQ2 pot; Kir2.1-expressing cells, FluxOR thallium flux fluorescence; stronger effect = lower value; Tl flux remaining, % of negative control (stronger effect = lower value), % at 10 µM; actives 41% (n = 2,300); AID 2032, 2009;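 active means Primary-screen hit whose thallium flux fell at least 3 control SD below untreated wells in both duplicates, with normal baseline fluorescence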;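 further: 0% = blank wells without stimulus and 100% = stimulated no-compound controls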
Target sequence (P35561 whole entry, looked up): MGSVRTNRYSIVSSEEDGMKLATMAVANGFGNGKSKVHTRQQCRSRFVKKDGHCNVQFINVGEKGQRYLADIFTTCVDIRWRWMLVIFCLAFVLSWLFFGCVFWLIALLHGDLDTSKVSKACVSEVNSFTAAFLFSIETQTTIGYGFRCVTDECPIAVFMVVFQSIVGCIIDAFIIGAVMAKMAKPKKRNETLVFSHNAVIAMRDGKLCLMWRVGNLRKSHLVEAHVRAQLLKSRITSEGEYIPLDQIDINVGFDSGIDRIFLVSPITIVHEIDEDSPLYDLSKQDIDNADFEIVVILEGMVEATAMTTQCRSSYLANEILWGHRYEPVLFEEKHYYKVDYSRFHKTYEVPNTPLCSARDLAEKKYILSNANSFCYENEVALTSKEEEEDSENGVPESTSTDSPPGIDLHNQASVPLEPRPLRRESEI
HEK293 ctr – parental HEK293 activity in Kir2.1 inhibitor counter-screen | AID 2105 | shares compounds with KCNQ2 pot | FluxOR signal as % of negative control (100 = no effect), % at 10 µM | parental HEK293 cells, FluxOR thallium flux fluorescence; 0% = unstimulated blank wells | actives 19% (n = 2,300);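 active means dye signal at least 3 control SD above or below untreated wells in both duplicates, raw fluorescence within 3, either direction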;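 further: percent is based on the flux ratio of peak minus minimum fluorescence over baseline F0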
CHO-K1 ctr – nonspecific thallium flux increase in parental CHO-K1, confirmation, counter-screen for KCNQ2 potentiator project, cell-based, FluxOR thallium flux, duplicate; parental CHO-K1 cells, FluxOR thallium flux fluorescence; zero = vehicle mean+3SD, 100% = vehicle-minus-blank window; shares compounds with KCNQ2 pot; AID 2282, 2010; actives 43% (n = 1,200); activity increase over 3SD of controls, % at 10 µM;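 active means signal rise of at least 3 SD above the untreated control mean, in both duplicate wells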;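 further: counter screen of KCNQ2 potentiator hits so any rise reflects channel-independent effects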
KCNQ1 sel pot – human KCNQ1 channel potentiation off-target, confirmation, selectivity assay for KCNQ2 potentiator project, cell-based, CHO, FluxOR thallium flux | CHO KCNQ1 stable, FluxOR thallium flux fluorescence; beyond 3SD, as % of vehicle-control signal | AID 2283, 2010 | shares compounds with KCNQ2 pot | activation over 3SD threshold, % at 10 µM | actives 28% (n = 1,200);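 active means fluorescence ratio rise of at least 3 SD of vehicle wells above their mean, in both replicate wells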;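 further: 0% = vehicle mean plus 3 SD and 100% = vehicle minus unstimulated blank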
KCNQ2 pot conf – rat KCNQ2 channel potentiators, confirmation, cell-based, CHO, FluxOR thallium flux, duplicate | CHO-KCNQ2 cells, FluxOR thallium flux fluorescence | actives 68% (n = 1,200) | AID 2287, 2010 | shares compounds with KCNQ2 pot | potentiation, less the hit threshold, % at 10 µM;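 active means fluorescence ratio rising 3 SD or more over the vehicle control mean in both replicates, plus primary screen hit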;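 further: peak minus minimum thallium fluorescence divided by baseline after K/Tl stimulus; 0% = vehicle mean plus 3 SD and 100% = vehicle minus unstimulated blank difference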
Kir2-1 sel – mouse Kir2.1 channel activation off-target, confirmation, selectivity assay for KCNQ2 potentiator project, cell-based, HEK293, FluxOR thallium flux. shares compounds with KCNQ2 pot. actives 2% (n = 1,200). HEK293 Kir2.1, FluxOR thallium flux fluorescence. AID 2345, 2010. activity over 3SD threshold, % at 10 µM;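 active means fluorescence ratio rise of at least 3 SD above the vehicle-control mean, seen in both replicates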;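 further: 0% = vehicle mean plus 3 SD and 100% = vehicle minus no-stimulus blank window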
KCNQ2 W236L MoA – potentiators of retigabine-insensitive KCNQ2 W236L, mechanism study for KCNQ2 potentiator project, cell-based, rat KCNQ2 W236L, CHO, automated patch clamp; shares compounds with KCNQ2 pot; automated patch clamp current; current increase over 3SD of negative controls (%), stronger effect = higher value, % at 25 µM; actives 10% (n = 940);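 active means current increase at least 3 SD of the untreated controls above them in both duplicate recordings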
Numbers without * were called inactive; i = inactive; · = no result given.

SMILES | KCNQ2 pot | KCNQ2 block | Kir21 conf inh | HEK293 ctr | others
Cc1ccc(S(=O)(=O)NCc2csc(-c3cccs3)n2)cc1 | · | i | · | ·
O=C1N/C(=N/O)S/C1=C/c1cccc([N+](=O)[O-])c1 | 2.1 | i | · | ·
COc1ccc(Cc2nnc(SCC(=O)Nc3ccccc3C)n(N)c2=O)cc1 | · | i | · | ·
COc1ccccc1NC(=O)c1ccc2c(c1)N(CC(=O)NC(C)(C)C)C(=O)C(C)(C)O2 | · | i | · | ·
C/C(=N\Nc1nncc2ccccc12)c1ccc(O)cc1 | 0.41 | i | · | ·
CCC(=O)N(C(=O)CC)N1CCN(c2ccncc2S(=O)(=O)N2CCCCC2)CC1 | · | i | · | ·
Cc1ccc2c(c1)cc(CN(CCc1ccccc1)C(=O)N1CCOCC1)c1nnnn12 | · | i | · | ·
CCOc1ccc(NC(C)c2cc(Cl)ccc2O)cc1 (centres undefined) | 4.5 | i | · | ·
O=C(CC1CCCC1)Nc1ccc2c(c1)CCC2 | 26* | i | i | i | CHO-K1 ctr=-48;KCNQ1 sel pot=-16;KCNQ2 pot conf=80*;Kir2-1 sel=-39;KCNQ2 W236L MoA=i
COc1ccc(S(=O)(=O)NCC2CC3C=CC2C3)cc1OC (centres undefined) | 0.96 | i | · | ·
Cc1ccc(NC(=O)CSc2ccc(Br)cc2)cc1S(=O)(=O)N1CCOCC1 | · | i | · | ·
O=c1c2ccccc2c(C=NCCCN2CCOCC2)c(O)n1Cc1ccccc1 | · | i | 64%* | i
Cc1ccc(CNC(=S)NC2CCCCC2)cc1 | 6.4* | i | i | i | CHO-K1 ctr=-6;KCNQ1 sel pot=-16;KCNQ2 pot conf=7.2*;Kir2-1 sel=-48;KCNQ2 W236L MoA=i
COc1cc(C(=S)N2CCCCC2)ccc1OCC(=O)Nc1ccc(F)cc1 | 6* | i | i | i | CHO-K1 ctr=142*;KCNQ1 sel pot=27*;KCNQ2 pot conf=17*;Kir2-1 sel=-46;KCNQ2 W236L MoA=i
CCOC(=O)N1CCN(C(=O)c2cc(COc3cccc(C(F)(F)F)c3)on2)CC1 | 0.66 | i | · | ·
CCOc1cc(N2CCOCC2)c(OCC)cc1NC(=O)CCC1CCCC1 | 25* | i | i | i | CHO-K1 ctr=0.0*;KCNQ1 sel pot=220*;KCNQ2 pot conf=112*;Kir2-1 sel=-37;KCNQ2 W236L MoA=i
C/C=C/C(=O)Nc1cccc(C(F)(F)F)c1 | 2.1 | i | · | ·
Cc1cccc(OCC(=O)Nc2ccccc2N2CCCC2)c1C | · | i | · | ·
CC1CCCCN1C(=O)Nc1ccccc1Cl (centres undefined) | · | i | · | ·
CCOC(=O)C1=C(C)NC(SCC(=O)OC)=C(C#N)C1c1ccc(C(=O)OC)cc1 (centres undefined) | · | i | · | ·
O=C(CSc1nnc(-c2cccnc2)n1Cc1ccco1)c1ccc(Br)cc1 | · | i | 68%* | 72%*
Cc1ccc(S(=O)(=O)Oc2ccccc2/C=N/N=C(N)N)cc1 | · | i | 46%* | i
C/C(=N\OCC(=O)OCC(=O)NCc1ccccc1)c1ccc2c(c1)OCO2 | · | i | · | ·
O=C(Nc1ccncc1)c1cc2ccccc2cc1O | 0.85 | i | · | ·
